Data taken from PubChem BioAssay AID1159580 (chemical genetic matrix, 2015).
Out of some 5,500 compounds screened, about 2,000 (36%) were called active. Not shown: some 18% with an inconclusive outcome. Rule as the data show it: active = normalized growth mostly below about 0.91 (no sharp cut-off); inconclusive = no clear call, values can overlap the other calls; inactive = mostly above about 0.92. Some of the results follow.

Assay: chemical genetic growth profiling, strain panel (AID 1159580);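 also: tested at 20 µM; growth read once vehicle control cultures reached saturation at 30 °C; 1 = growth at the plate median or of vehicle wells; lower values mean less growth of the strain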
Conditions: S. cerevisiae deletion strains, growth OD
[1] = locus YAL013W, strain DEP1, hits give low values
[2] = locus YDL101C, strain DUN1, hits give low values
[3] = locus YGR078C, strain PAC10, hits give low values
[4] = locus YHR030C, strain SLT2, hits give low values
[5] = locus YJR075W, strain HOC1, hits give low values
[6] = locus YMR307W, strain GAS1, hits give low values
[7] = locus YNL153C, strain GIM3, hits give low values
[8] = locus YNL322C, strain KRE1, hits give low values
[9] = locus YPL055C, strain LGE1, hits give low values
[10] = locus YPL241C, strain CIN2, hits give low values
[11] = locus YAL040C, strain CLN3, hits give low values
[12] = locus YCL061C, strain MRC1 (second series), hits give low values
[13] = locus YDR363W, strain ESC2, hits give low values
[14] = locus YER002W, strain NOP16, hits give low values
[15] = locus YNL175C, strain NOP13, hits give low values
[16] = locus YNL197C, strain WHI3, hits give low values
[17] = locus YNL224C, strain SQS1, hits give low values
[18] = locus YOR083W, strain WHI5 (second series), hits give low values
[19] = locus YGR229C, strain SMI1, hits give low values

Measured: normalized growth

O=C1CC(c2ccccc2)=NO1
active: [1] 0.683 | locus YBR229C, strain ROT2, hits give low values 0.336 | [2] 0.395 | locus YEL061C, strain CIN8, hits give low values 0.862 | [3] 0.174 | [4] 0.615 | locus YHR087W, strain rtc3, hits give low values 0.419 | locus YJL187C, strain SWE1, hits give low values 0.298 | locus YJR043C, strain POL32, hits give low values 0.566 | [5] 0.3 | locus YLR058C, strain SHM2 (second series), hits give low values 0.431 | locus YLR085C, strain ARP6, hits give low values 0.432 | locus YML094W, strain GIM5, hits give low values 0.743 | locus YMR219W, strain ESC1, hits give low values 0.26 | [6] 0.511 | [7] 0.0697 | locus YNL298W, strain CLA4 (second series), hits give low values 0.797 | [8] 0.737 | locus YNR030W, strain Alg12, hits give low values 0.803 | [9] 0.666 | [10] 0.68 | locus YPR135W, strain CTF4, hits give low values 0.528
inactive: locus YKL190W, strain CNB1, hits give low values 0.987 | locus YLR039C, strain RIC1, hits give low values 1.11 | locus YLR262C, strain YPT6, hits give low values 1.08

CSc1c(C#N)c(-c2ccc(Cl)cc2)nn1C(=O)c1ccccc1Cl
inactive: locus YAR019C, strain CDC15, hits give low values 0.966 | locus YBL105C, strain PKC1, hits give low values 0.95 | locus YBR135W, strain CKS1, hits give low values 0.957 | locus YBR136W, strain MEC1, hits give low values 0.951 | locus YBR160W, strain CDC28, hits give low values 0.951 | locus YDL017W, strain CDC7, hits give low values 0.946 | locus YDL028C, strain MPS1, hits give low values 0.951 | [2] 0.94 | locus YDL108W, strain KIN28, hits give low values 0.954 | locus YDL132W, strain cdc53, hits give low values 0.948 | locus YDL214C, strain PRR2, hits give low values 0.964 | locus YDR052C, strain DBF4, hits give low values 0.957 | locus YDR054C, strain cdc34, hits give low values 0.941 | locus YDR226W, strain ADK1, hits give low values 0.933 | locus YDR477W, strain SNF1, hits give low values 0.938 | locus YER123W, strain YCK3, hits give low values 0.946 | locus YER133W, strain GLC7, hits give low values 0.962 | locus YFL009W, strain cdc4, hits give low values 0.951 | locus YFL029C, strain CAK1, hits give low values 0.958 | locus YFR003C, strain YPI1, hits give low values 0.954 | locus YFR019W, strain FAB1, hits give low values 1 | locus YFR028C, strain CDC14, hits give low values 0.948 | locus YGR040W, strain KSS1, hits give low values 0.931 | locus YGR052W, strain FMP48, hits give low values 0.97 | locus YGR092W, strain DBF2, hits give low values 0.895 | [4] 1.03 | locus YHR079C, strain IRE1, hits give low values 1.03 | locus YHR082C, strain KSP1, hits give low values 1.01 | locus YHR205W, strain SCH9, hits give low values 0.872 | locus YIL147C, strain SLN1, hits give low values 0.949 | locus YJL095W, strain BCK1, hits give low values 0.9 | locus YJL128C, strain PBS2, hits give low values 0.921 | locus YJL157C, strain FAR1, hits give low values 0.965 | locus YJR016C, strain ILV3, hits give low values 0.945 | locus YJR066W, strain TOR1 (second series), hits give low values 0.946 | locus YJR066W, strain TOR1, hits give low values 1 | locus YKL048C, strain ELM1, hits give low values 0.981 | locus YKL067W, strain YNK1, hits give low values 0.969 | locus YKL101W, strain HSL1, hits give low values 0.933 | locus YKL193C, strain SDS22, hits give low values 0.957 | locus YKL203C, strain TOR2, hits give low values 1.06 | locus YLR133W, strain CKI1, hits give low values 0.969 | locus YLR403W, strain SFP1, hits give low values 0.889 | locus YML070W, strain DAK1, hits give low values 0.948 | locus YMR001C, strain CDC5, hits give low values 0.957 | locus YMR205C, strain PFK2 (second series), hits give low values 0.969 | locus YMR277W, strain FCP1, hits give low values 0.966 | locus YNL006W, strain LST8, hits give low values 0.975 | locus YNL020C, strain ARK1, hits give low values 0.958 | locus YNL161W, strain CBK1, hits give low values 0.958 | locus YNL183C, strain NPR1, hits give low values 0.969 | locus YNL207W, strain RIO2, hits give low values 0.938 | locus YNL222W, strain SSU72, hits give low values 0.963 | locus YNL307C, strain MCK1 (second series), hits give low values 0.921 | locus YOL078W, strain AVO1, hits give low values 0.958 | locus YOL136C, strain PFK27, hits give low values 0.936 | locus YOR061W, strain CKA2, hits give low values 0.975 | locus YOR119C, strain RIO1, hits give low values 1.01 | locus YOR231W, strain MKK1, hits give low values 0.917 | locus YOR329C, strain SCD5, hits give low values 0.956 | locus YPL031C, strain PHO85, hits give low values 0.934 | locus YPL153C, strain RAD53, hits give low values 0.936 | locus YPL204W, strain HRR25, hits give low values 0.942 | locus YPL209C, strain IPL1, hits give low values 0.958 | locus YPL256C, strain CLN2, hits give low values 1.07 | locus YPR025C, strain CCL1, hits give low values 0.958 | locus YPR106W, strain ISR1, hits give low values 0.939 | locus YPR111W, strain DBF20, hits give low values 0.947 | strain NNK1, hits give low values 0.959 | strain TSCII, hits give low values 0.958
active: locus YLR113W, strain HOG1, hits give low values 0.76

CCCN1CC[C@@H]2c3cc(O)ccc3CC[C@@H]21
inactive: [11] 1.02 | [12] 1.01 | [13] 1.01 | [14] 1.01 | [6] 1 | [7] 1.04 | [15] 1.01 | [16] 1.01 | [17] 1.02 | [8] 1.01 | [18] 1.01

COc1ccc2c(c1O)-c1cccc3c1[C@@H](C2)N(C)CC3
inactive: [1] 0.986 | [11] 0.995 | [12] 1.01 | [13] 0.994 | [14] 1.01 | [3] 1.05 | [19] 1.02 | [5] 1 | locus YMR263W, strain SAP30, hits give low values 0.994 | [6] 1.02 | locus YNL128W, strain TEP1, hits give low values 1.01 | [15] 1.02 | [16] 1.02 | [17] 1.01 | [8] 0.985 | [18] 0.972 | [9] 0.989 | [10] 1.01

CCCN1CCc2cccc3c2[C@H]1Cc1ccc(O)c(O)c1-3
inactive: [11] 0.955 | [14] 0.975 | [15] 0.96 | [16] 0.985 | [17] 0.996
active: [12] 0.516 | [13] 0.79 | [19] 0.186 | [6] 0.481 | [7] 0.534 | [18] 0.631 | [9] 0.23

CCCN1CCc2cc(O)cc3c2[C@H]1Cc1ccc(O)c(O)c1-3
inactive: [11] 1.03 | [13] 0.922 | [14] 1.01 | [15] 1.01 | [16] 0.983 | [17] 1.01 | [18] 0.926
active: [12] 0.779 | [6] 0.771 | [8] 0.654 | [9] 0.553
